The source of these data is PubChem BioAssay (NCATS).

Molecules are shown by their SMILES. Inconclusive results are not listed. Active and inactive are the calls of the source. Calls come from the whole dose curve; as a rule, active = well fitted curve in the direction sought with a large enough effect; inconclusive = small, poorly fitted or top-dose-only effect, or another doubt; inactive = no such curve, though single readings can be large; an effect the other way counts as inactive or inconclusive.

Assay [1] can be described thus: Primary qHTS for inhibitors of La Crosse Virus (LACV) - induced cell death in SH-SY5Y cells (AID 1508616). Note: potency is the fitted concentration of half-maximal effect. The conditions noted are these: SH-SY5Y LACV cytopathicity rescue, ATP luminescence, 6 d; series mostly up to 9.63 µM. Put shortly:
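Screening measures cell viability in LACV-infected SH-SY5Y cultures. Compound was added before virus (0.01 MOI), and ATP was detected by luminescence 6 days later.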

Assay [2] addresses Calcium and integrin-binding protein 1 (Homo sapiens) (UniProt Q99828). The experiment in a line: Validation qHTS for Identification of Calcium Integrin Binding protein 1 (CIB1) Competitor (AID 1508618). The conditions noted are these: CIB1-GST / FITC-alphaIIb peptide fluorescence polarization; series mostly up to 114 µM. Put shortly:
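Displacement of FITC-alphaIIb peptide (100 nM) from CIB1-GST (1 uM) is monitored by polarization in quantitative HTS format; buffer carries 5 mM CaCl2 and 125 mM NaCl at pH 7.4, incubations are at room temperature.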

Assay [3] can be described thus: Primary qHTS for small molecule stabilizers of the endoplasmic reticulum resident proteome: Secreted ER Calcium Modulated Protein (SERCaMP) assay (AID 1508630). The conditions noted are these: SH-SY5Y GLuc-SERCaMP (Gaussia luciferase released on ER calcium loss) secretion, thapsigargin, luminescence; series mostly up to 38.4 µM. Put shortly: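 The SH-SY5Y reporter protocol was run at 3 concentrations up to 38.3 uM (primary) or 11 concentrations (follow-up): 16 h compound, 100 nM thapsigargin for 4 h, then extracellular luciferase luminescence.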

For a further assay, the target named is Papain (Carica papaya) (UniProt P00784). The experiment in a line: Primary qHTS assay for inhibitors of the protease papain (AID 1645873).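 Note: papain turnover of Z-FR-AMC read as the AMC fluorescence gain over 10 min.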 The conditions noted are these: papain Z-FR-AMC cleavage, AMC fluorescence; series mostly up to 49.8 µM.
Papain (Carica papaya), sequence (P00784 whole entry, looked up): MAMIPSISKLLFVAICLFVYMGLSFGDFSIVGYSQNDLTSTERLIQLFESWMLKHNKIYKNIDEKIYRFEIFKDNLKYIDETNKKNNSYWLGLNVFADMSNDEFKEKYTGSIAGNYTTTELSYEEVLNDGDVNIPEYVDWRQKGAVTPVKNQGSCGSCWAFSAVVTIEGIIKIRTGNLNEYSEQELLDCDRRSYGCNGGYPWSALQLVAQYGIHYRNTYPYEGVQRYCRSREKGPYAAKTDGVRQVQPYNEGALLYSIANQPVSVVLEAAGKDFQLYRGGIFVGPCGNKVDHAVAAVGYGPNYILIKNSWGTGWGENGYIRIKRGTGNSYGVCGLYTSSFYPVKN
For assay [4], the target named is N-terminal Xaa-Pro-Lys N-methyltransferase 1 (Homo sapiens) (UniProt Q9BV86). The experiment in a line: Confirmatory qHTS for Inhibitors of N-terminal methyltransferase 1 (NTMT1): MTaseGlo Assay (AID 1645874). Note: nearly all actives have a fitted effect of over 65% in size. Note: potency is the fitted concentration of half-maximal effect. The conditions noted are these: NTMT1 enzyme, MTase-Glo SAH luminescence; series mostly up to 100 µM. Put shortly:
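Enzyme mix (125 nM NTMT1, 100 uM SAM) + compound, 15 min RT; + 1 uM SPKRIA, 30 min RT, dark; MTase-Glo reagent 30 min, detection solution 30 min; luminescence. % inhibition vs no-enzyme/DMSO controls, 4-parameter Hill fit.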

Assay [5] in a line: Counterscreen qHTS for small molecule stabilizers of the endoplasmic reticulum resident proteome: GLuc-NoTag assay (AID 1508627). The conditions noted are these: Gaussia luciferase NoTag secretion counterscreen, luminescence, thapsigargin 100 nM for final 4 h; series mostly up to 76.4 µM. Put shortly: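 Secreted GLuc lacking the SERCaMP modification is measured in SH-SY5Y cells exposed to compound for 19 h and then to thapsigargin (100 nM, 4 h) to deplete ER calcium; hits retested at 11 concentrations, up to 76.6 uM.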

A short description of assay [6]: Confirmatory qHTS for small molecule stabilizers of the endoplasmic reticulum resident proteome: Secreted ER Calcium Modulated Protein (SERCaMP) assay (AID 1508628). Note: potency is the fitted concentration of half-maximal effect; nearly all actives have a fitted effect of over 40% in size. The conditions noted are these: SERCaMP secreted luciferase ER calcium/proteostasis reporter; series mostly up to 76.3 µM. Put shortly:
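GLuc-SERCaMP-expressing SH-SY5Y cells, pretreated 16 h with compound, are challenged with thapsigargin to empty ER calcium stores; after 4 h, coelenterazine is added directly to the medium and luminescence is imaged.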

For assay [7], the target named is Calcium and integrin-binding protein 1 (Homo sapiens) (UniProt Q99828). In words: Primary qHTS for Identification of Calcium Integrin Binding Protein 1 (CIB1) Competitor (AID 1508620).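 Note: GST tagged CIB1 binding a fluorescein labelled alphaIIb integrin peptide tracer; top concentration of the series differs between compounds.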 The conditions noted are these: CIB1-GST / FITC-alphaIIb peptide fluorescence polarization; series mostly up to 114 µM. Put shortly: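 Fluorescence polarization competition: CIB1-GST (1 uM final) preincubated with compound 15 min at room temperature, then FITC-labeled alphaIIb peptide (100 nM final) added for another 15 min. Polarization read at Ex 480/Em 540.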
Calcium and integrin-binding protein 1 (Homo sapiens), sequence (Q99828 whole entry, looked up): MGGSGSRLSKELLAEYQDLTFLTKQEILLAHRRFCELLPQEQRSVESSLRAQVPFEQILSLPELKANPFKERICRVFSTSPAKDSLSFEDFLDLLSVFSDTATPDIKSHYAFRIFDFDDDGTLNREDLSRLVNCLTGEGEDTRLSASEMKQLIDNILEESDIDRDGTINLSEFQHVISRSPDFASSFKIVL

N-terminal Xaa-Pro-Lys N-methyltransferase 1 (Homo sapiens), sequence (Q9BV86 whole entry, looked up): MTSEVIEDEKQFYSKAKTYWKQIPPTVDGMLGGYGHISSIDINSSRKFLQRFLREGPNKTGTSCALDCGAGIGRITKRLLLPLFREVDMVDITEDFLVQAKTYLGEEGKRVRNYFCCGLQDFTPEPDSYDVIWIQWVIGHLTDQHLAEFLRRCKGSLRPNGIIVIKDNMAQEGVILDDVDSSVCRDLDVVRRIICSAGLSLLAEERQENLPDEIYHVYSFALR

As to `CC(C)(C)c1o[nH]c(=O)c1CC(N)C(=O)O` (configuration not stated), the Potency result (in assay [1]; in assay [2]; with Papain (Carica papaya)) was “inactive” throughout. In assay [3], the outcome was inactive.
For the molecule `C[N+]1(C)CCOC(O)(c2ccc(-c3ccc(C4(O)C[N+](C)(C)CCO4)cc3)cc2)C1` (configuration not stated), the Potency entry (in assay [1]; in assay [2]; with Papain (Carica papaya)) was “inactive” in each case. In addition, the result in assay [3] was inactive.
In the case of `C[N+](C)(C)CC#CCN1CCCC1=O`, the Potency result (in assay [1]; in assay [2]; with Papain (Carica papaya)) was “inactive” each time. The outcome in assay [3] was inactive.
As for `Clc1cc(I)cc(Cl)c1NC1=NCCN1`, the Potency result (in assay [1]; in assay [2]; with Papain (Carica papaya)) was “inactive” in each case. Besides, in assay [3], the result was inactive.
Consider `CCCN1CCc2cc(O)cc3c2[C@H]1Cc1ccc(O)c(O)c1-3`, for which the Potency in assay [1] was 2 µM (active). Moreover, the Potency entry (in assay [2]; with Papain (Carica papaya)) was “inactive” throughout. In assay [3], the result was inactive.
Consider `CO[C@H]1CC=C2CCN3CCC4=C(CC(=O)OC4)[C@]23C1`, for which the Potency entry (in assay [1]; in assay [2]; with Papain (Carica papaya)) was “inactive” throughout. Besides, the outcome in assay [3] was inactive.
Turning to `CCN1C[C@@]2(COC)C3[C@@H](OC)C4[C@@H]1C3([C@@H]1C[C@]3(O)[C@H](OC(=O)c5ccccc5)[C@@H]1[C@]4(OC(C)=O)[C@@H](O)[C@@H]3OC)[C@H](OC)C[C@H]2O`, the Potency result (in assay [1]; in assay [2]; in the assay with Papain (Carica papaya)) was “inactive” each time. For the same molecule, the result in assay [3] was inactive.
With `NC(=O)CI`, the Potency entry (in assay [1]; in assay [2]; with Papain (Carica papaya)) was “inactive” throughout. Besides, the outcome in assay [3] was inactive. Moreover, the Potency in assay [4] was 12.3 µM (active).
For the molecule `COc1ccc(CNC(=O)/C=C/c2ccc3[nH]cc(CCN(C)C)c3c2)cc1`, the Potency result (in assay [1]; in assay [2]; with Papain (Carica papaya)) was “inactive” each time. For the same molecule, the outcome in assay [3] was inactive.
As for `N[C@@H](Cn1oc(=O)[nH]c1=O)C(=O)O`, the Potency result (in assay [1]; in assay [2]; with Papain (Carica papaya)) was “inactive” each time. The result in assay [3] was inactive.
For `NC(=O)COc1c(F)cc(SCCNS(=O)(=O)c2ccccc2)cc1F`, the Potency entry (in assay [1]; in assay [2]; with Papain (Carica papaya)) was “inactive” in each case.
In the case of `CC(C)(C)c1cc(C=C(C#N)C#N)cc(C(C)(C)C)c1O`, the Potency result (in assay [1]; in assay [2]; in the assay with Papain (Carica papaya)) was “inactive” each time. Further, in assay [3], the result was inactive. In addition, the Potency in assay [4] is 38.8 µM (active).
Take `NNC(=O)c1ccc(O)cc1`: the Potency entry (in assay [1]; in assay [2]; with Papain (Carica papaya)) was “inactive” throughout. In addition, the outcome in assay [3] was inactive.
Turning to `N#CCCN`, the Potency result (in assay [1]; in assay [2]; with Papain (Carica papaya)) was “inactive” throughout.
For the molecule `CCCN(CCC)CCc1ccc(O)c(O)c1`, the Potency result (in assay [1]; in assay [2]; with Papain (Carica papaya)) was “inactive” each time.
Regarding `CN1CCc2cccc(Cl)c2CC1`, the Potency result (in assay [1]; in assay [2]; with Papain (Carica papaya)) was “inactive” each time.
With `CN1CCC(c2c[nH]c3ccc(O)cc23)CC1`, the Potency result (in assay [1]; in assay [2]; with Papain (Carica papaya)) was “inactive” throughout. Further, the result in assay [3] was inactive.
In the case of `CCCN1CCC[C@@H](c2cccc(O)c2)C1`, the Potency entry (in assay [1]; in assay [2]; with Papain (Carica papaya)) was “inactive” in each case. In addition, the outcome in assay [3] was inactive.
Regarding `c1ccc2cc(CC3=NCCN3)ccc2c1`, the Potency result (in assay [1]; in assay [2]; with Papain (Carica papaya)) was “inactive” in each case.
`CC(N)Cc1c[nH]c2ccc(O)cc12` (configuration not stated): the Potency result (in assay [1]; in assay [2]; in the assay with Papain (Carica papaya)) was “inactive” each time.
Take `CC(N)[C@H](O)c1ccc(O)c(O)c1` (some centres not stated): the Potency entry (in assay [1]; in assay [2]; with Papain (Carica papaya)) was “inactive” each time. Besides, in assay [3], the outcome was inactive.
As to `CC(C)[C@@]1(NC(=O)[C@@H]2C[C@@H]3c4cccc5[nH]cc(c45)C[C@H]3N(C)C2)O[C@@]2(O)[C@@H]3CCCN3C(=O)[C@H](Cc3ccccc3)N2C1=O`, the Potency entry in assay [1] was “inactive”. Further, in assay [5], the molecule was called inactive. Further, the Potency in assay [6] is 25.1 µM (active).
Regarding `NCCc1ccc(S(=O)(=O)F)cc1`, the Potency result (in assay [1]; in assay [2]; with Papain (Carica papaya)) was “inactive” each time.
For the molecule `C=CCN1C[C@@H](C)N([C@H](c2ccc(C(=O)N(CC)CC)cc2)c2cccc(OC)c2)C[C@@H]1C`, the Potency entry (in assay [1]; in assay [2]; with Papain (Carica papaya)) was “inactive” each time.
In the case of `O=C(O)c1cc[c]([Hg][Cl])cc1`, the Potency result in assay [1] was “inactive”. The result in assay [5] and in assay [3] was inactive.
For the molecule `NCCc1c[nH]c2ccc(C(N)=O)cc12`, the Potency entry (in assay [1]; in assay [2]; in the assay with Papain (Carica papaya)) was “inactive” throughout. Besides, in assay [3], the result was inactive.
Regarding `COc1ccc2c(c1O)-c1cccc3c1[C@@H](C2)N(C)CC3`, the Potency result (in assay [1]; in assay [2]; with Papain (Carica papaya)) was “inactive” each time. Moreover, the outcome in assay [3] was inactive.
As to `CC(=O)NBr`, the Potency result (in assay [1]; in assay [2]; in the assay with Papain (Carica papaya)) was “inactive” in each case. Besides, in assay [3], the outcome was inactive.
`C[N+]1(C)CCc2cc3c(cc2[C@H]1[C@@H]1OC(=O)c2c1ccc1c2OCO1)OCO3`: the Potency result (in assay [1]; in assay [2]; with Papain (Carica papaya)) was “inactive” in each case.
For `OCc1cnc[nH]1`, the Potency entry (in assay [1]; in assay [2]; in the assay with Papain (Carica papaya)) was “inactive” in each case. Also, the outcome in assay [3] was inactive.
Regarding `Cc1o[nH]c(=O)c1CC(N)C(=O)O` (configuration not stated), the Potency result (in assay [1]; in assay [2]; in the assay with Papain (Carica papaya)) was “inactive” in each case. The outcome in assay [3] was inactive.
Take `CCCN(CCC)[C@H]1CCc2c(F)ccc(O)c2C1`: the Potency entry (in assay [1]; in assay [2]; with Papain (Carica papaya)) was “inactive” each time. Besides, the outcome in assay [3] was inactive.
Take `NC(Cc1ccc(N(CCCl)CCCl)cc1)C(=O)O` (configuration not stated): in assay [1], the Potency is 0.794 µM (active). The outcome in assay [3] was inactive.
With `Oc1ccc2c3c1O[C@H]1c4oc5ccccc5c4C[C@@]4(O)C(C2)N(CC2CC2)CCC314` (some centres not stated), the Potency entry (in assay [1]; in assay [2]; with Papain (Carica papaya)) was “inactive” in each case. In addition, the outcome in assay [3] was inactive.
Regarding `NC(N)=NOCC[C@H](N)C(=O)O`, the Potency entry (in assay [1]; in assay [2]; in the assay with Papain (Carica papaya)) was “inactive” in each case. Moreover, the outcome in assay [3] was inactive.
As for `CCCN(CCC)C1Cc2cc(OC)c(OC)cc2C1`, the Potency result (in assay [1]; in assay [2]; in the assay with Papain (Carica papaya)) was “inactive” throughout. In assay [3], the outcome was inactive.
On to `CC(N)Cc1c[nH]c2ccc(OCc3cccs3)cc12` (configuration not stated), for which the Potency result (in assay [1]; in assay [2]; in the assay with Papain (Carica papaya)) was “inactive” throughout.
`C#CCN[C@H](C)Cc1ccccc1`: the Potency result (in assay [1]; in assay [2]; with Papain (Carica papaya)) was “inactive” each time.
For the molecule `CCCC[N+]1(C)C2CC(OC(=O)[C@H](CO)c3ccccc3)CC1C1OC12` (some centres not stated), the Potency entry (in assay [1]; in assay [2]; with Papain (Carica papaya)) was “inactive” in each case.
As to `Cc1cc([C@@H]2CCCN2C)on1`, the Potency result (in assay [1]; in assay [2]; in the assay with Papain (Carica papaya)) was “inactive” each time. The outcome in assay [3] was inactive.
Turning to `NC(N)=Nc1ccc2[nH]c3c(c2c1)C[C@@]1(O)[C@H]2Cc4ccc(O)c5c4[C@@]1(CCN2CC1CC1)[C@H]3O5`, the Potency result (in assay [1]; in assay [2]; with Papain (Carica papaya); in assay [4]) was “inactive” in each case. For the same molecule, the result in assay [3] was inactive.
Regarding `C[N+]1(C)C2CCC1CC(OC(=O)c1c[nH]c3ccccc13)C2` (configuration not stated), the Potency result (in assay [1]; in assay [2]; with Papain (Carica papaya)) was “inactive” throughout.
`CN1CCc2cc(O)cc3c2[C@H]1Cc1ccc(O)c(O)c1-3`: the Potency in assay [1] is 3.98 µM (active). Further, the Potency entry (in assay [2]; in the assay with Papain (Carica papaya)) was “inactive” throughout.
For the molecule `NNC(N)=O`, the Potency entry (in assay [1]; in assay [2]; in the assay with Papain (Carica papaya)) was “inactive” in each case.
Turning to `CC(C)NP(=O)(NC(C)C)OP(=O)(NC(C)C)NC(C)C`, the Potency result (in assay [1]; in assay [2]; with Papain (Carica papaya)) was “inactive” throughout. Moreover, the outcome in assay [3] was inactive.
For the molecule `CCN(CCCl)Cc1ccccc1Br`, in assay [1], the Potency was 2.82 µM (active). Besides, the outcome in assay [3] was inactive.
Take `CC1=CC2/C=C(\C)CCC(O)C3OC(C)(C)OC3CC(=O)OC23C(=O)NC(CC(C)C)C3C1C` (configuration not stated): in assay [7], the Potency result was “inactive”.
